This is part of a sample that, as a whole, favours compounds with a hit. Of some 83,000 tested, about 20% had one in any assay.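 Testing used 96-well plates and a 48-hour single-concentration exposure. Example: -40 means 40% of the starting cells died.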 Activity calls are given as the source filed them. Rule for the calls: active = growth percent below 10; inactive = the rest.

For the assay, the system named is U251 CNS. The assay can be described thus: NCI-60 one-dose screen, 48 h (100 = growth as untreated, 0 = no growth, -100 = all killed). The following applies: 10 µM unless noted.
In the case of `CN(C)CCCC(C#N)c1ccccc1` (stereo unspecified), the growth was 105% (inactive).

For the compound `C=C1CCC2C3(C)COC(c4ccc(N(C)C)cc4)OC3CCC2(C)C1C/C=C1/C(=O)OCC1O` (stereo unspecified), the growth is 51.1% (inactive).

Consider `COc1ccc(-c2cn(-c3cccc(C(=O)/C=C/c4cc(OC)c(OC)c(OC)c4)c3)c(=O)[nH]2)cc1OC`, for which the growth is 71.6% (inactive).

`C=C[C@@H]1C[C@@H]2Cc3cc(F)ccc3N1O2`: the growth is 99.3% (inactive).

`COc1ccc2c(c1)cn1c3ccc(OC)cc3[nH]c(=O)c21`: the growth was -90.3% (active). `C=C[C@@H]1C[C@H](O)Cc2ccccc2N1`: the growth is 99.1% (inactive). In the case of `NC(=S)N/N=C1\CCCC(C(F)(F)F)C1` (stereo unspecified) it was 107% (inactive); in that of `Cn1c(=O)c2[nH]c(C3CC=CCC3)nc2n(C)c1=O` (stereo unspecified), 105% (inactive).

Regarding `N#C/C(=C1C=C/C(=N/O)C(Cl)=C/1)c1ccc(Cl)cc1`, the growth is 46.4% (inactive). In the case of `COc1ccc(C(=O)n2nc(/C=C/c3ccc(O)c(OC)c3)cc2/C=C/c2ccc(O)c(OC)c2)cc1` it was 0.801% (active); in that of `C=C[C@@H]1C[C@H](O)Cc2c(C)cc(C)cc2N1`, 97.3% (inactive); in that of `Cn1ncc2c(Sc3ccc(Cl)cc3)ncnc21`, 81.9% (inactive). On to `COc1cc(/C=C/c2cc(/C=C/c3ccc(O)c(OC)c3)n(C(N)=O)n2)ccc1O`, for which the growth is -10.9% (active). Consider `CO[C@H]1NC(=O)N(S(=O)(=O)c2ccc(Cl)cc2)[C@@H]1OC`, for which the growth was 101% (inactive). As for `COc1ccc2[nH]c(=O)c3c4ccccc4cn3c2c1`, the growth was 9.8% (active). Under `Nc1ncnc2c1c(-c1ccc(Oc3ccccc3)cc1)nn2C[C@@H]1SSC[C@@H]1O` stands 37.5% (inactive).

The record behind these values is PubChem BioAssay (NCI).
